# Assay results taken from PubChem BioAssay (NCATS).
# Records with an inconclusive call do not appear. A call without a number means that no potency is given here. The source made the active and inactive calls. Unless noted, calls follow the shape of the dose curve; as a rule, active = well fitted curve in the direction sought with a large enough effect; inconclusive = small, poorly fitted or top-dose-only effect, or another doubt; inactive = no such curve, though single readings can be large; an effect the other way counts as inactive or inconclusive.
# Assays:
# CP335 = experiment: qHTS profiling for inhibitors of Plasmodium falciparum proliferation (AID 504749); also: nearly all actives have a fitted effect of over 60% in size; also: potency is read from the fitted curve at half-maximal effect; details: P. falciparum in erythrocytes, SYBR Green DNA, 72 h; series mostly up to 28.7 µM
# How it was run: (§1)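 Each compound contacts P. falciparum-infected red blood cells for 72 h at 37 C; lysis buffer (Tris, EDTA, saponin, Triton X, SYBR Green I) is added and fluorescence measured next morning; values normalized to controls.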
# DIV14 = experiment: as above; details: P. falciparum in erythrocytes, SYBR Green DNA, 72 h; series mostly up to 28.7 µM
# How it was run: as §1
# ICS = experiment: as above; details: P. falciparum in erythrocytes, SYBR Green DNA, 72 h; series mostly up to 28.7 µM
# How it was run: as §1
# PC26 = experiment: as above; details: P. falciparum in erythrocytes, SYBR Green DNA, 72 h; series mostly up to 28.7 µM
# How it was run: as §1
# [1] = S16 Schwann cell PMP22 intronic element beta-lactamase assay (AID 624044; calls by dose curve; also: nearly all actives have a fitted effect of over 15% in size; also: potency is read from the fitted curve at half-maximal effect); details: S16 rat Schwann cells, PMP22 element beta-lactamase FRET, 24 h; ratio activity, negative = inhibition: at 38.3 µM (top of the series)
# How it was run: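 Beta-lactamase reporter under a PMP22 intronic regulatory element in stable S16 rat Schwann cells; 24 h compound exposure. 460 nm blue signal normalized between DMSO (0%) and potassium clavulanate, with 535 nm FRET tracking viability; curves classed by r2 and response.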
# [2] = biological target: Cytochrome P450 3A4 (Homo sapiens) (UniProt P08684); experiment: qHTS Assay for Inhibitors and Substrates of Cytochrome P450 3A4 (AID 884); also: nearly all actives have a fitted effect of over 50% in size
# Chain of Cytochrome P450 3A4 (Homo sapiens) (P08684 whole entry, looked up): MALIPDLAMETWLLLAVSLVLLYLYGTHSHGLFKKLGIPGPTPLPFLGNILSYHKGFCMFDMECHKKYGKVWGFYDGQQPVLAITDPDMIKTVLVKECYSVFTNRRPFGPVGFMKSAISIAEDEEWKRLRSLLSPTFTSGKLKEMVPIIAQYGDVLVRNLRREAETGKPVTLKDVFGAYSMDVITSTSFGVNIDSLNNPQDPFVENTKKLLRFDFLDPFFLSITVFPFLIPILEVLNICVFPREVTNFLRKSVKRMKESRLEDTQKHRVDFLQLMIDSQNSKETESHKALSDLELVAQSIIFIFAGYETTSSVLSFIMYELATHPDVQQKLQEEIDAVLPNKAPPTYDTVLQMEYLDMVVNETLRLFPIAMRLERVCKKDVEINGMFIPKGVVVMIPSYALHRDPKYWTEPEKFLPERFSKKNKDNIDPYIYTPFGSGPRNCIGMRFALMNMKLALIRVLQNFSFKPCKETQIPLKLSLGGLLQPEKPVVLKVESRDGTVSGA
# How it was run: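 Luminescent readout of luciferin produced by CYP3A4 (20 nM) dealkylation of Luciferin-PPXE, 25 uM (its KM). NADPH-driven reaction ran 60 min at RT after 10 min compound preincubation; data scaled to 57 uM ketoconazole as 100% inhibition.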
# [3] = Confirmation and Secondary Assay for Modulators of Hemoglobin Beta Chain Splicing at IVS2 654 locus (AID 910);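 also: HeLa cells stably carrying EGFP split by mutant beta-globin IVS2-654 intron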
# How it was run: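 HeLa cells stably expressing EGFP interrupted by β-globin IVS2-654 intron, seeded overnight in Opti-MEM/2% FCS, then treated 2 days at 37 °C. Restored splicing read as total peak GFP intensity per well by laser scanning cytometry (488 nm excitation, 500–520 nm emission); 500 nM antisense PNA as control.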
# [4] = Confirmation and Secondary Assay for Modulators of Hemoglobin Beta Chain Splicing at IVS2 705 locus (AID 930);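 also: HeLa cells stably expressing the EGFP-705 splicing reporter; GFP fluorescence per well restored by corrected splicing of the IVS2-705 intron in EGFP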
# How it was run: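 Stable HeLa line with EGFP disrupted by mutant beta-globin intron 2 (705). Overnight attachment, then 2 days of compound at 37C, 5% CO2. Signal: peak GFP intensity summed over objects 5-250 µm.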
# [5] = biological target: Mitogen-activated protein kinase 10 (Mus musculus) (UniProt Q61831); experiment: JNK3 AlphaScreen Assay (AID 530; active = well fitted curve in either direction with a large enough effect, not every such curve was filed as active;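 also: kinase came from lysate of stimulated human HepG2 cells; signal reports phosphorylation of biotinylated GST-cJun 1-79 at Ser73 with 10 µM ATP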)
# How it was run: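 Activity was read by AlphaScreen after JNK3-containing HepG2 lysate (cytokine pre-activated) phosphorylated biotinylated GST-cJun with 10 uM ATP at room temperature. Phospho-Ser73 cJun antibody with Protein-A acceptor beads provided detection.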
# [6] = biological target: 3',5'-cyclic-AMP phosphodiesterase 4B (Homo sapiens) (UniProt Q07343); experiment: qHTS Assay for Inhibitors of PDE-IV (AID 607; active = well fitted activation curve with a large enough effect in the main read-out, with a control signal flat, not every such curve was filed as active)
# Chain of 3',5'-cyclic-AMP phosphodiesterase 4B (Homo sapiens) (Q07343 whole entry, looked up): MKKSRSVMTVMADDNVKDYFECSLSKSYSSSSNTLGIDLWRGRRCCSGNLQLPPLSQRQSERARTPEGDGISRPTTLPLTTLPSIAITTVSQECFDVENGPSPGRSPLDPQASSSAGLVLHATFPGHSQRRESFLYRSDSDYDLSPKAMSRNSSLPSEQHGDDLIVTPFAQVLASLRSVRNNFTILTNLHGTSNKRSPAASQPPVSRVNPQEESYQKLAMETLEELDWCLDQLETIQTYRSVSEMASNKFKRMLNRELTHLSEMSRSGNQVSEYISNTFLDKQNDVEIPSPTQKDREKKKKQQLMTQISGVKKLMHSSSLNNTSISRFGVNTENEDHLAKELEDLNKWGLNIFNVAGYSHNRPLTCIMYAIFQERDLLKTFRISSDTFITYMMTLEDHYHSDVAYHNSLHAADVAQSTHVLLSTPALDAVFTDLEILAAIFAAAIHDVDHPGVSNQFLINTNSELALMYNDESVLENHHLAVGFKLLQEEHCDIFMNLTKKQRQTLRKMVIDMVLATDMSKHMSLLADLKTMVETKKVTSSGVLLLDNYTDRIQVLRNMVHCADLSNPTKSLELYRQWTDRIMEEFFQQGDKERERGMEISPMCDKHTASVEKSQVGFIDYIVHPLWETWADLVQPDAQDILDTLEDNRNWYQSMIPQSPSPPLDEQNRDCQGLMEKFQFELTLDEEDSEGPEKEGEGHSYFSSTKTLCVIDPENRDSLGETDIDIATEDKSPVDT
# How it was run: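 Cell-based read-out of cAMP via a modified cyclic nucleotide-gated channel and membrane potential dye (535/590 nm) in HEK293 cells expressing PDE4 endogenously. Compounds tested up to 22.9 uM final; 100 uM RO 20-1724 reference.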
# [7] = biological target: Cytochrome P450 3A4 (Homo sapiens) (UniProt P08684); experiment: qHTS Assay for Activators of Cytochrome P450 3A4 (AID 885); also: nearly all actives have a fitted effect of over 65% in size
# How it was run: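 Luminescent readout of luciferin formed from 25 uM Luciferin-PPXE (KM level) by 20 nM CYP3A4 in 200 mM KPO4, with 60 min NADPH-driven reaction at room temperature after 10 min compound exposure. Ketoconazole (57 uM) defined 100% inhibition.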
structure (smiles),measurement,setting,value
O=c1ccn(C2OC(COP(=O)(O)OC3C(CO)OC(n4ccc(=O)[nH]c4=O)C3O)C(O)C2O)c(=O)[nH]1 (stereo not drawn),Potency,CP335,inactive
same,Potency,DIV14,inactive
same,Potency,ICS,inactive
same,Potency,PC26,inactive
Cc1ccc(Nc2ncccc2C(=O)O)cc1C,Potency,[1],inactive
same,Potency,CP335,inactive
same,Potency,DIV14,inactive
same,Potency,ICS,inactive
same,Potency,PC26,inactive
CCC(=O)OC1C(N(C)C)CC(C)O[C@H]1O[C@H]1[C@H](C)[C@@H](O[C@H]2CC(OC)[C@@H](O)C(C)O2)[C@H](C)C(=O)O[C@@H](CC)[C@](C)(O)[C@@H](O)[C@H](C)C(=O)[C@@H](C)C[C@]1(C)O (stereo partly drawn),Potency,DIV14,inactive
CO/N=C(/C(=O)N[C@H]1C(=O)N2C(C(=O)O)=C(COC(C)=O)CSC12)c1csc(N)n1 (stereo partly drawn),Potency,[2],inactive
same,Potency,[3],inactive
same,Potency,[4],inactive
Nc1ncn(C2C[C@H](O)[C@@H](CO)O2)c(=O)n1 (stereo partly drawn),Potency,CP335,inactive
same,Potency,DIV14,inactive
same,Potency,ICS,inactive
same,Potency,PC26,inactive
C[C@]12CCC(=O)C=C1[C@@H]1C[C@H]1[C@H]1[C@@H]3[C@@H]4C[C@H]4[C@@]4(CCC(=O)O4)[C@@]3(C)CC[C@@H]12,Potency,CP335,inactive
same,Potency,PC26,inactive
C=CC1CN2CCC1CC2[C@@H](O)c1ccnc2ccc(OC)cc12 (stereo partly drawn),Potency,[1],inactive
same,Potency,CP335,0.338 µM (active)
same,Potency,DIV14,0.213 µM (active)
same,Potency,ICS,0.0891 µM (active)
same,Potency,PC26,0.239 µM (active)
O=C(NCCF)[C@H]1C[C@@H]1[C@H](NP(=O)(c1ccccc1)c1ccccc1)c1ccccc1,Potency,[5],inactive
same,Potency,[6],inactive
CC(=O)N1CC(O)CC1C(=O)O (stereo not drawn),Potency,[1],inactive
same,Potency,CP335,inactive
same,Potency,DIV14,inactive
same,Potency,ICS,inactive
same,Potency,PC26,inactive
CNC1CCc2cc(OC)c(OC)c(OC)c2-c2ccc(OC)c(=O)cc21 (stereo not drawn),Potency,[1],0.178 µM (active)
same,Potency,CP335,inactive
same,Potency,PC26,inactive
C=C1C(n2cnc3c(=O)[nH]c(N)nc32)C[C@H](O)[C@H]1CO (stereo partly drawn),Potency,[1],inactive
O=C(NCc1ccccc1)[C@H]1C[C@@H]1[C@H](NP(=O)(c1ccccc1)c1ccccc1)c1ccccc1,Potency,[5],inactive
same,Potency,[6],inactive
C[C@H](CN1c2ccccc2Sc2cccnc21)N(C)C,Potency,CP335,6.01 µM (active)
same,Potency,DIV14,4.78 µM (active)
CCOC(=O)C(CCc1ccccc1)NC(C)C(=O)N1Cc2cc(OC)c(OC)cc2CC1C(=O)O (stereo not drawn),Potency,[1],inactive
same,Potency,DIV14,6.01 µM (active)
same,Potency,PC26,6.75 µM (active)
CN(C)CC/C=C1\c2ccccc2COc2ccc(CC(=O)O)cc21,Potency,[1],inactive
same,Potency,DIV14,inactive
same,Potency,ICS,inactive
O=C(O)C(O)c1ccccc1 (stereo not drawn),Potency,CP335,inactive
same,Potency,DIV14,inactive
same,Potency,ICS,inactive
same,Potency,PC26,inactive
CO[C@@H]1/C=C\O[C@]2(C)Oc3c(C)c(O)c4c(O)c(c(/C=N\N5CCN(C)CC5)c(O)c4c3C2=O)NC(=O)/C(C)=C\C=C/[C@H](C)[C@H](O)[C@H](C)[C@H](O)[C@H](C)[C@H](OC(C)=O)[C@@H]1C,Potency,[6],inactive
O=C1[C@@H]2C[C@@H]3C[C@H]1C[C@@](O)(C3)C2,Potency,[1],inactive
same,Potency,CP335,inactive
same,Potency,DIV14,inactive
same,Potency,ICS,inactive
same,Potency,PC26,inactive
O=C(O)C[CH2][Ge](=[O])[O][Ge](=[O])[CH2]CC(=O)O,Potency,[1],inactive
same,Potency,CP335,inactive
same,Potency,DIV14,inactive
same,Potency,ICS,inactive
same,Potency,PC26,inactive
CCCSS/C(CCO)=C(/C)N(C=O)Cc1cnc(C)nc1N,Potency,CP335,inactive
same,Potency,DIV14,inactive
same,Potency,PC26,inactive
NC(=O)c1ncn(C2OC(CO)C(O)C2O)c1N (stereo not drawn),Potency,[2],inactive
same,Potency,[3],inactive
same,Potency,[4],inactive
same,Potency,DIV14,inactive
same,Potency,ICS,inactive
same,Potency,PC26,inactive
O=C(NCc1ccccc1)[C@@H]1C[C@H]1[C@@H](NP(=O)(c1ccccc1)c1ccccc1)c1ccccc1,Potency,[6],inactive
C=CCN1CC(C(=O)N(CCCN(C)C)C(=O)NCC)CC2c3cccc4[nH]cc(c34)CC21 (stereo not drawn),Potency,[1],inactive
same,Potency,DIV14,15.1 µM (active)
same,Potency,ICS,12.6 µM (active)
same,Potency,PC26,inactive
CCCC(=O)O[C@]1(C(=O)COC(C)=O)CC[C@H]2C3C[C@H](F)C4=CC(=O)C=CC4(C)[C@@]3(F)[C@@H](O)CC21C (stereo partly drawn),Potency,CP335,inactive
CNC1C(O)C(OC2C(NC(=O)C(O)CN)CC(N)C(OC3OC(CN)C(O)C(O)C3O)C2O)OCC1(C)O (stereo not drawn),Potency,DIV14,inactive
same,Potency,PC26,inactive
Cc1cnc(C(=O)O)cn1,Potency,[1],inactive
same,Potency,CP335,inactive
same,Potency,DIV14,inactive
same,Potency,ICS,inactive
same,Potency,PC26,inactive
CC(=O)OCC(=O)[C@@]1(O)CCC2C3C[C@H](C)C4=CC(=O)C=CC4(C)C3C(O)CC21C (stereo partly drawn),Potency,CP335,inactive
same,Potency,ICS,inactive
same,Potency,PC26,inactive
Nc1nc(/C(=C/CC(=O)O)C(=O)NC2C(=O)N3C(C(=O)O)=CCSC23)cs1 (stereo not drawn),Potency,[7],inactive
same,Potency,[3],inactive
same,Potency,[4],inactive
same,Potency,[1],inactive
same,Potency,CP335,inactive
same,Potency,DIV14,inactive
same,Potency,ICS,inactive
same,Potency,PC26,inactive
CC[C@@H]1/C=C(\C)C[C@H](C)C[C@H](OC)[C@H]2O[C@@](O)(C(=O)C(=O)N3CCCC[C@H]3C(=O)O[C@H](/C(C)=C/[C@@H]3CC[C@H](Cl)[C@H](OC)C3)[C@H](C)[C@@H](O)CC1=O)[C@H](C)C[C@@H]2OC,Potency,[1],inactive
same,Potency,CP335,inactive
same,Potency,DIV14,inactive
same,Potency,ICS,inactive
same,Potency,PC26,inactive
